Source: PubChem BioAssay (NCI)
This is part of a sample that, as a whole, favours compounds with a hit. Of some 83,000 tested, about 20% had one in any assay.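 Assay: single dose, 48 h. Readout: percent growth (0 = no net growth; negative = cell death). Active: <10.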 A number with no mark means an inactive call. Active and inactive are the calls of the source.

Key:
Test in all cases: NCI-60 one-dose screen, 48 h (100 = growth as untreated, 0 = no growth, -100 = all killed)
Settings in all cases: 10 µM unless noted
[1] = system: HCT-15 colon
[2] = system: HT29 colon
[3] = system: SNB-75 CNS
[4] = system: SNB-19 CNS
[5] = system: U251 CNS
[6] = system: PC-3 prostate
[7] = system: SK-MEL-5 melanoma
[8] = system: UACC-62 melanoma
[9] = system: LOX IMVI melanoma
[10] = system: SK-MEL-28 melanoma

Compound	growth [1]	growth [2]	growth [3]	growth [4]	growth [5]	growth [6]	growth [7]	growth [8]	growth [9]	growth [10]
CCn1cc(C(=O)O)c(=O)c2cc(F)c(N3CCN(CC(=O)Nc4ccccc4)C(C)C3)c(F)c21 (stereo not given)	101%	108%	86.1%	99.1%	102%	93.2%	99.2%	78.2%	88.5%	97%
COc1ccc(CNc2ccc3nc(NC(=O)CN4CCCCCC4)sc3c2)cc1	70.9%	60.6%	131%	96.1%	85.4%	65.8%	67.8%	73.8%	78.5%	101%
CN1c2ccccc2S(=O)(=O)n2c(SCC(=O)Nc3nc4ccc(F)cc4s3)nnc21	119%	119%	90.7%	107%	127%	87.8%	87.2%	96.5%	92.5%	127%
CC(C)(C)OC(=O)CN1CCc2c(sc3ncnc(N4CCN(c5ccc(F)cc5)CC4)c23)C1	96.6%	98.7%	82.6%	88%	85.5%	69.2%	92%	68.4%	96.7%	92.5%
Cc1c2cnccc2c(C)c2c1c1cc(CO)ccc1n2C	-10.9% (active)	-16.3% (active)	-45.1% (active)	-22.2% (active)	-38.1% (active)	-9.48% (active)	-96.8% (active)	-74.7% (active)	-63.5% (active)	-69.5% (active)
CCOC(=O)CC1CSC(N/N=C/c2ccc(F)c(Br)c2)=N1 (stereo not given)	101%	84.8%	109%	110%	94.7%	103%	101%	103%	101%	107%
CCn1cc(C(=O)N/N=C/c2ccccc2)c(=O)c2cc(F)c(N3CCNC(C)C3)c(F)c21 (stereo not given)	-86.5% (active)	-92% (active)	92.8%	18.9%	-92.3% (active)	48.9%	11.9%	-27.9% (active)	-87.3% (active)	-78.8% (active)
O=C1C=CC2(O)OC/C(=C\c3ccccc3)C(O)=C2C1=O (stereo not given)	-6.43% (active)	17.8%	38.8%	27.6%	-35.2% (active)	0.717% (active)	31.3%	-64.1% (active)	-82.8% (active)	51.9%
Cc1c2ccccc2nc2cc3c(cc12)[C@H]1CC[C@]2(C)C(=O)CC[C@H]2[C@@H]1CC3	90.3%	99.9%	66.4%	84.9%	92%	80.6%	88.8%	88.1%	97.8%	111%
Cn1c2ccccc2c2c3c(c4c5cc(Br)ccc5n(C)c4c21)C(=O)N(O)C3=O	21%	52.6%	38.9%	16%	3.06% (active)	47%	-35.4% (active)	-4.53% (active)	-77.9% (active)	54.3%
C(=C(\C1=NCCN1)n1ccc2ccccc21)/c1ccccc1	99.6%	103%	80.7%	99.9%	94.6%	95.5%	98.3%	93.5%	93.3%	106%
Clc1ccc(Nc2nnc(CNc3ccccc3)c3ccccc23)cc1	13.4%	0.551% (active)	19.6%	25.9%	9.66% (active)	7.15% (active)	-69.1% (active)	8.47% (active)	12.1%	14.9%
CC1(C)CC[C@]23CC[C@]4(C)[C@H](CC[C@@H]5[C@@]6(C)CCNCC(C)(C)[C@@H]6CC[C@]54C)[C@H]2[C@H]1OC3	54.2%	18.6%	96.8%	103%	70%	65.8%	96.2%	94.4%	83.8%	99.9%
CCOc1ccc(/C=C/C(=O)c2cccc(OCCCOc3cccc(C(=O)/C=C/c4ccc(OCC)cc4)c3)c2)cc1	75.9%	94.2%	83.9%	92.1%	103%	75.2%	75.2%	57.9%	83.5%	87.1%
C=C1C(=O)O[C@H]2[C@H]1CC/C(COC(=O)C(=O)c1c[nH]c3ccc(Cl)cc13)=C\CC[C@@]1(C)O[C@@H]21	-58.4% (active)	-52.7% (active)	-97% (active)	-71.6% (active)	-93.1% (active)	-74.4% (active)	-97.6% (active)	-81.8% (active)	-92.7% (active)	-72.4% (active)
COc1ccc(C2C3=C(COC3=O)N(CCO)c3cc4c(cc32)OCO4)cc1OC (stereo not given)	77%	39.9%	71%	88.1%	97.9%	58.3%	67.9%	71.8%	77.2%	89%
C[C@@H]1NC(=O)[C@H](Cc2ccccc2)N(Cc2cccnc2)C1=O	103%	102%	85.1%	96.1%	91.1%	94.1%	101%	92.7%	98.5%	112%
O=C(Oc1ccc2c(c1)sc1nc(-c3ccccc3)[nH]c(=O)c12)C(F)(F)F	22.2%	75.6%	10.7%	45.6%	28.9%	43.1%	11.6%	11.3%	18.8%	36%
Nc1ccc(Br)cc1C(F)(F)F	106%	108%	109%	104%	109%	105%	103%	108%	99.2%	121%
COc1cc(C[C@H]2COc3cc(O)cc(O)c3C2=O)ccc1O	19.9%	83.8%	14.1%	31.5%	22.3%	29.7%	22.4%	30.9%	38.6%	58.4%
COc1ccc(C(=O)C/C(=C\c2ccc(O)c(OC)c2)C(=O)NN)cc1	64.2%	102%	99.6%	85%	84.9%	67.3%	75%	75.8%	82.2%	75.6%
O=S(=O)(Nc1cc(Sc2nc3ccccc3s2)c(O)c2ccccc12)c1ccc2ccccc2c1	97.5%	115%	88.2%	106%	86.6%	77.3%	74.5%	99.1%	60.1%	116%
COCCn1cc(-c2nc(-c3c[nH]c4ncccc34)cs2)c2ccccc21	20.3%	50.2%	47.2%	88.6%	72%	33.2%	34.3%	64.4%	66.9%	89.4%
CN(C)CCCC1(c2ccc(F)cc2)OCc2cc(-c3csc4ccccc34)ccc21 (stereo not given)	-59.7% (active)	-29.2% (active)	29.7%	-35.6% (active)	-57.1% (active)	30%	-45.7% (active)	-86.3% (active)	-97.9% (active)	-84% (active)
Oc1nc(NCc2ccccc2)sc1/C=C1\C=Nc2ncccc21	67.4%	57.9%	37.3%	63.3%	51.1%	71.3%	70%	69.7%	52.1%	69.2%
COc1ccccc1S(=O)(=O)Nc1ccc2c3c(cc(CCC(=O)NCCCCNc4cccc5c4C(=O)N(C4CCC(=O)NC4=O)C5=O)cc13)C(=O)N2C (stereo not given)	68.4%	48.4%	-26.1% (active)	7.56% (active)	61.4%	3.96% (active)	-33% (active)	43.9%	21.4%	13.3%
Cc1c(C(C)(C)O)cn2ncnc(Oc3ccc(NC(=O)Nc4ccc(Cl)c(C(F)(F)F)c4)c(F)c3)c12	55.5%	61.1%	36.5%	53.2%	47%	39.2%	61.4%	72%	59.7%	71.3%
